Test results as given in paper PMC6792352, “Limited Chemical Structural Diversity Found to Modulate Thyroid Hormone Receptor in the Tox21 Chemical Library” (Environmental Health Perspectives, 2019).
Structures can show the parent of a compound that is named as a salt.

System: thyroid hormone receptor (endogenous TRα and TRβ)
Parameters: species or system GH3-TRE-Luc (rat pituitary); GH3-TRE-Luc luciferase reporter, antagonist mode against 1 nM T3, loss of signal, qHTS
Conditions: read-out: Average AC50 (uM) GH3-TRE-Antag, antagonist mode, 1 nM T3, no GH3 cytotoxicity hit

Compound: CN(C)CCN1C(=O)c2ccccc2N(C)c2ccccc21 [Dibenzepin hydrochloride]
- AC50: 36.6 µM

Compound: c1ccc(CN(Cc2ccccc2)Cc2ccccc2)cc1 [Tribenzylamine]
- AC50: 90.8 µM

Compound: c1ccc2c(c1)Cc1ccccc1-2 [Fluorene]
- AC50: 55.8 µM

Compound: CC(C)c1cccc(C(C)C)c1N1C(=O)c2ccc(O)cc2C1=O [5HPP-33]
- AC50: 5.01 µM

Compound: c1ccc2c(c1)ccc1ncccc12 [Benzo(f)quinoline]
- AC50: > 90 µM

Compound: CCN(CC)c1ccc(C(=O)c2ccccc2C(=O)O)c(O)c1 [2-[4-(Diethylamino)-2-hydroxybenzoyl]benzoic acid]
- AC50: 43.7 µM

Compound: CCC(C)c1cc(C(C)(C)C)c(O)c(C(C)(C)C)c1 (stereo not shown) [4-(Butan-2-yl)-2,6-di-tert-butylphenol]
- AC50: 23.6 µM
